FBA Mtb inh: Mtb FBA enzyme inhibitors, primary screen, biochemical, fluorescence, strain H37Rv; purified M. tuberculosis FBA, fluorescence read-out; hit rate 2.3% among 360,000; AID 588726, 2011; inhibition, % at 1 µM; in the data active = inhibition above about 27%;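 also: 0% = vehicle and 100% = reference inhibitor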
Target sequence (P9WQA3 whole entry, looked up): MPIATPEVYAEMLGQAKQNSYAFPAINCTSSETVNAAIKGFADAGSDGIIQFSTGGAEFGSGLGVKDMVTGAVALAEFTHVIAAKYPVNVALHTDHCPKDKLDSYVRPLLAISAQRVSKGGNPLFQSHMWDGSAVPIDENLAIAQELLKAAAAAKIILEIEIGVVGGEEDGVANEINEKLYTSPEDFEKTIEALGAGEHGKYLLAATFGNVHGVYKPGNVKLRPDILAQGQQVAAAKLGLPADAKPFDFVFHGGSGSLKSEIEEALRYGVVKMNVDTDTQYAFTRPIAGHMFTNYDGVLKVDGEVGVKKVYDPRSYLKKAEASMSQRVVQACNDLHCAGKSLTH
Mtb bLac sens: beta-lactam sensitization of Mtb H37Rv, H37Rv; hit rate 0.27% among 330,000; AID 434955, 2010; inhibition, % at 25 µM; M. tuberculosis H37Rv growth with meropenem, percent inhibition; call rule not given here;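 also: growth measured after seven days incubation then overnight dye step; 0% = bacteria only wells and 100% = bacteria with antibiotic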
Rv3671c inh: Rv3671c serine protease inhibitors, primary screen, biochemical, fluorescence polarization, M. tuberculosis H37Rv; P9WHR9; inhibition, % at 5.96 µM; hit rate 0.048% among 320,000; in the data active = inhibition above about 38%;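 also: extracellular domain of Rv3671c used as enzyme; 0% = enzyme with DMSO and 100% = no enzyme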
GDH-TPI counter: GDH-TPI coupling enzyme inhibitors, primary screen, artefact control for M. tuberculosis FBA inhibitor project, biochemical, absorbance, full deck; GDH-TPI coupled enzyme counterscreen, NADH absorbance; hit rate 1.2% among 360,000; inhibition, % at 4.8 µM; AID 588335, 2011; in the data active = inhibition above about 30%;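 also: 0% = DMSO wells and 100% = wells lacking the enzyme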
Mtb UGM inh: M. tuberculosis UGM enzyme inhibitors, primary screen, biochemical, fluorescence polarization, single point. UDP-galactopyranose mutase (Mycobacterium tuberculosis (strain ATCC 25618 / H37Rv)), …. purified UGM, fluorescence polarization probe displacement. inhibition, % at 10 µM. hit rate 0.06% among 320,000; in the data active = inhibition above about 10%, passing the limit was not always enough
* = called active by the depositor; . = not tested or not shown; + = active, no number. Shown are actives, neighbours in structure and some others; about 3.5% of the full set was active somewhere.

SMILES | FBA Mtb inh | Mtb bLac sens | Rv3671c inh | GDH-TPI counter | Mtb UGM inh
CC(C)Cn1c(N)c(C(=O)COC(=O)[C@H](C)NC(=O)c2ccccc2Cl)c(=O)n(C)c1=O | 1 | -3 | -1 | 4 | 1
COc1ccc(/C=C(\NC(=O)c2ccccc2)C(=O)N/N=C/c2ccncc2)cc1 | 0 | -1 | 3 | 49* | 0
CC1CCCCN1Cc1c(O)ccc2c(=O)c(-c3nc4ccccc4s3)c(N)oc12 (stereo not drawn) | 21 | 82 | 23 | 61* | 4
Cn1c(N2CCOCC2)nc(-c2ccccc2)c1-c1ccccc1 | 103* | 1 | -5 | 2 | 0
COc1cc(OC)cc(-c2c(C#Cc3ccsc3)c3cc(-c4cccc5[nH]ccc45)ccc3n2C)c1 | 21 | -1 | -5 | 20 | 1
COc1ccc2c3c(c(=O)oc2c1OCC(N)=O)CCCC3 | 75* | 9 | -2 | -5 | 1
COc1ccc(C(=O)O)cc1S(=O)(=O)NCCc1ccccn1 | 2 | 14 | 1 | 10 | 2
O=C(Nc1nnc(SCc2ccc(F)cc2)s1)c1ccco1 | 1 | -7 | -12 | 41* | 0
CCCCCCn1c(N)c(C(=O)NCCN2CCOCC2)c2nc3ccccc3nc21 | 50* | 87 | 3 | -1 | 1
O=C(NC1CC1)c1ccc2c(c1)N(Cc1ccccc1)CCS2 | 161* | -4 | 2 | 4 | -3
COc1ccc2c(-c3ccc(S(N)(=O)=O)cc3)c(-c3ccc(S(C)(=O)=O)cc3)sc2c1 | + | -4 | -16 | 12 | .
COc1cccc2[nH]c3c(N4CCCCC4)ncnc3c12 | 15 | -3 | 2 | 11 | 3
Cc1cc(C)nc(NS(=O)(=O)c2ccc(N/C=C3\CCCC3=O)cc2)n1 | 0 | 16 | -5 | 37* | 0
Cc1ccc(C(=O)O)cc1NC(=S)NC(=O)c1ccc([N+](=O)[O-])c(C)c1 | 3 | -2 | 2 | 10 | 2
CN(C)c1ccc(NC(=O)Nc2ccc3c(c2)c(=O)n(C)n3Cc2ccccc2)cc1 | 2 | . | . | 8 | .
CC1CCCC(C)N1C(=O)c1ccc(S(=O)(=O)NCc2ccco2)cc1 (stereo not drawn) | 1 | 3 | -13 | 8 | 2
CC(C)C(=O)Nc1ccc(-c2nc3cccnc3o2)cc1 | + | 5 | 5 | 35* | -1
O=C(O)CCS(=O)(=O)c1ccccc1Cl | -4 | -6 | 2 | 1 | 0
Cc1csc(NC(=O)c2ccc3nc[nH]c3c2)n1 | -4 | 4 | 10 | 3 | 0
COc1ccc(-c2nn(-c3ccccc3)cc2CNC(=O)c2cccc([N+](=O)[O-])c2)cc1 | 0 | 3 | -40 | 1 | -2
CCOC(=O)COc1ccc2c(=O)cc(-c3ccccc3)oc2c1 | 5 | 99 | 4 | -1 | -3
Cc1cccc(NC(=O)COC(=O)CN2C(=O)c3ccccc3C2=O)c1 | 0 | . | . | 6 | .
Cc1ccc(C(=O)NCC(=O)Nc2ncccc2C)s1 | 4 | -15 | 7 | 8 | 5
COc1ccc(/C=C/C(=O)c2ccoc2)cc1 | 1 | 73 | -2 | 38* | 1
COc1cc(NC(=O)C/C(C)=N/NC(=O)C(=O)NCCO)c(OC)cc1Cl | 4 | -1 | 5 | -3 | -1
SMILES | FBA Mtb inh | Mtb bLac sens | Rv3671c inh | GDH-TPI counter | Mtb UGM inh
O=C(N=Nc1c(O)[nH]c2ccc(Br)cc12)c1ccco1 | -3 | . | . | 39* | .
CCCc1cc(=O)oc2c3c(cc(OCC(=O)N[C@@H](C)C(=O)O)c12)OC(C)(C)CC3 | + | 6 | -2 | 14 | -1
Cc1ccc(S(=O)(=O)c2c(N)n(Cc3ccco3)c3nc4ccccc4nc23)cc1C | 91* | -15 | -29 | 40* | -3
COC(CNC(=O)c1ccc(-n2c(=S)[nH]c3ccccc3c2=O)cc1)OC | 7 | 5 | -8 | 1 | 0
Cc1csc(N/N=C/c2ccc(O)c([N+](=O)[O-])c2)n1 | -5 | -1 | 15 | 39* | 2
O=C(N/N=C/c1ccc(O)c(O)c1O)/C(=C/c1ccc([N+](=O)[O-])cc1)NC(=O)c1ccccc1 | -10 | 4 | 13 | 37* | -1
Cc1nc(C(N)=O)c(N)n1CCc1ccccc1 | 5 | -4 | 5 | 9 | 0
c1cc(-c2ccc(CN3CCOCC3)cc2)n2ccnc2c1 | + | . | . | 8 | .
Cc1ccc(C(=O)N/C(=C\c2cn(S(=O)(=O)N(C)C)c3ccccc23)C(=O)NCCCn2ccnc2)cc1 | 0 | 10 | -8 | 16 | -2
O=C1NC(=O)N(c2ccc(Cl)cc2)C(=O)/C1=C/c1coc2ccc(O)cc2c1=O | 0 | 10 | -7 | 22 | 0

Screening results: PubChem BioAssay, several laboratories
